# Unmarked numbers belong to inactive results. How the calls were made is not given here.
# Test system: Potassium Channel KATP
# Experiment: selectivity profile across receptors and CYP450s – biochemical, Ricerca HitProfilingScreen, CYP450, set 2, selectivity assay for S1P4 agonist project, profiling panel (AID 540332)
# Settings: at 30 µM; hits give high values
smiles,measurement,value
COCCN=C1S/C(=C\c2cc(C)n(-c3ccc(F)cc3F)c2C)C(=O)N1C,inhibition,-5%
